Here are results for 99 molecules from PubChem BioAssay AID2732 (Emory University Molecular Libraries Screening Center, 2010).

Each structure is given as a SMILES string. Among all 220,000 compounds or so, about 8,200 (3.7%) were called active. This is one part of a sample in which actives are shown more often than they occur.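 The calls were made as follows: active = compounds that reduced the stress-induced luciferase reporter signal by more than about 70% of percent inhibition (limit read from the data); inactive = the rest.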 Residues, ends and D or L forms follow the SMILES beside them. *: point of attachment. Bz = O=C(c1ccccc1)*

A short description of the experiment: inhibitors of CHOP promoter induction, primary screen, cell-based, unfolded protein response, luciferase reporter (AID 2732).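 Also: 0% = tunicamycin plus vehicle and 100% = wells without tunicamycin.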 Particulars: CHO-K1 CHOP-promoter luciferase, tunicamycin-induced, 15-18 h; at 10 µM; hits give high values.
For the molecule `CCCCn1c(=S)[nH]c2ccccc2c1=O`, the inhibition is -18.6% (inactive).
Consider `CCn1c(SCC(=O)Nc2ccc3c(c2)OCCO3)nc2c(c1=O)SC(C)C2` (centres undefined), for which the inhibition was 3.73% (inactive).
Turning to `CN1CCN(c2ncc3c(n2)CC(c2ccccc2F)CC3=O)CC1` (centres undefined), the inhibition is 15.3% (inactive).
Turning to `CCOc1ccc(N2C(=O)CC(N(O)c3ccccc3)C2=O)cc1` (centres undefined), the inhibition is -34% (inactive).
In the case of `Cc1cccc(NC(=O)c2sc(-c3ccccc3)nc2-c2ccc([N+](=O)[O-])cc2)c1` it was 31.6% (inactive).
In the case of `COc1cc(OC)nc(S(C)(=O)=O)n1` it was -18.2% (inactive); in that of `Cc1ccc(C(=O)Nc2nnc(-c3cccs3)s2)cc1C`, 48.9% (inactive).
In the case of `COc1ccc(OCCC(=O)c2ccc(OC)cc2)cc1` it was -4.29% (inactive).
Turning to `COc1ccc(CCNC(=O)C(=O)NCC2CCNCC2)cc1OC`, the inhibition was -6.48% (inactive).
Consider `COc1cc(C(CCN2CCN(c3ccccc3)CC2)c2c(OC)cc(OC)c3ccc(=O)oc23)cc(OC)c1OC` (centres undefined), for which the inhibition was -15.7% (inactive).
For the molecule `COc1ccc(/C=C/C(=O)Nc2ccc3c(c2)OCCO3)cc1OC`, the inhibition is -1% (inactive).
Turning to `Cn1c(=O)c2c(nc(OCc3cccnc3)n2Cc2ccccc2)n(C)c1=O`, the inhibition is 7.91% (inactive).
The result for `CCn1c(SCC(=O)Nc2ccccc2F)nc2c(c1=O)SC(C)C2` (centres undefined) reads -15.6% (inactive); that for `O=C(CNS(=O)(=O)c1cccc(C(F)(F)F)c1)Nc1ccccc1F`, -2.12% (inactive).
With `O=C(Nc1ccccc1F)c1ccccc1-c1ccccc1`, the inhibition is 1.92% (inactive).
As to `COc1cc(/C=N/O)ccc1OCc1ccc([N+](=O)[O-])cc1`, the inhibition is 2.17% (inactive).
Take `O=C(CNCCC1=CCCCC1)Nc1ccccc1N1CCCCCC1`: the inhibition is 72.9% (active).
On to `N#C/C(=C/c1ccc(-c2ccccc2[N+](=O)[O-])o1)C(=O)NCCN1CCCCC1`, for which the inhibition is 22.9% (inactive).
Turning to `NC(=O)[C@H]1CC2(CC(c3cccc(NC(=O)[C@H]4CCC(=O)N4)c3)=NO2)CN1C(=O)c1ccccc1C(=O)c1ccccc1` (some centres undefined), the inhibition was -11.9% (inactive).
For `Cc1nn(Cc2ccc(Cl)cc2)c(Cl)c1/C=N/NC(=O)CNc1ccccc1F`, the inhibition is 96.1% (active).
Turning to `CC1=CC2=NC(=O)/C(=C/c3coc4ccccc4c3=O)C(=N)N2O1`, the inhibition is 10% (inactive).
In the case of `O=C(C(Cc1ccccc1)n1cccc1)N1CCN(C2CCCCC2)CC1` (centres undefined) it was 72.6% (active); in that of `CCOc1ccc(N2CC(C(=O)N/N=C/c3sccc3C)CC2=O)cc1` (centres undefined), 17.4% (inactive).
With `Cc1ccc(OS(=O)(=O)c2ccc(-c3csc(C)n3)s2)c(C)c1`, the inhibition was 22.5% (inactive).
The result for `C=CCNC(=O)c1ccc(C)c(Br)c1` reads 24.2% (inactive); that for `Cc1cc(Nc2ccc(Cl)cc2)nc(N2CCOCC2)n1`, 0.58% (inactive); that for `CCn1c(SCC(=O)N/N=C/c2ccccc2OCC(=O)O)nnc1-c1ccc(C(C)(C)C)cc1`, 4.75% (inactive).
In the case of `O=C(NC(=O)c1ccccc1N1CCCCC1)Nc1ccc(Br)cc1` it was -4.77% (inactive).
As to `COc1ccc(NS(=O)(=O)c2ccc(NC(=S)NC(=O)/C=C/c3ccc(C)cc3)cc2)nn1`, the inhibition was 95.5% (active).
As for `COCCOC(=O)C1=C(C)N=c2s/c(=C\c3cccs3)c(=O)n2C1c1cccs1` (centres undefined), the inhibition is 4.98% (inactive).
Take `CCOC(=O)Cn1c(-c2cccnc2Cl)nc2ccccc21`: the inhibition was -1.12% (inactive).
Regarding `COc1ccc(/C=C/C(=O)Nc2ccc(C)cc2)cc1S(=O)(=O)N1CCOCC1`, the inhibition is -1.01% (inactive).
`O=C(NCCc1ccccn1)c1cccnc1Oc1ccc(Cl)cc1`: the inhibition was 18.1% (inactive).
On to `COc1ccc(Nc2cc(Cl)ccc2C(=O)O)cn1`, for which the inhibition was 9.7% (inactive).
The result for `COc1cc(C=O)ccc1Oc1nnnn1-c1ccccc1` reads 4.01% (inactive).
The result for `Cc1cccc(NC(=S)NC(=O)c2ccc(Br)o2)c1` reads -36.1% (inactive).
For the molecule `NC1=NC[C@@H](Cc2ccc(O)cc2)N1CC1CCCCC1`, the inhibition is -9.28% (inactive).
The result for `C/C=C(/C)C(=O)Nc1cccc(C2=NOC3(C2)C[C@@H](C(N)=O)N(C(=O)C2(C)CC2)C3)c1` (some centres undefined) reads -8.38% (inactive).
Regarding `COc1ccc(OC)c(Nc2nc3ccccc3n3cnnc23)c1`, the inhibition was 24.5% (inactive).
As for `N/C(=N\OC(=O)Nc1ccccc1)c1ccno1`, the inhibition was -5.09% (inactive).
Regarding `C/C(Cl)=C\Cn1c(Nc2cccc(C)c2)nc2c1c(=O)n(C)c(=O)n2C`, the inhibition is 76.1% (active).
Consider `CC1(C)CCCC2=C1CC1C(=O)N(c3ccccc3)C(=O)C1C2` (centres undefined), for which the inhibition was 12% (inactive).
Consider `Cc1ccc(Oc2nc(-c3ccccn3)nc3ccccc23)cc1`, for which the inhibition is -40.5% (inactive).
Take `C[n+]1ccccc1C1CCCC/C1=N\Nc1ccc([N+](=O)[O-])cc1[N+](=O)[O-]` (centres undefined): the inhibition was 8.15% (inactive).
As for `Cn1cccc1/C=C1\SC(=O)N(CC(=O)Nc2ccc(F)cc2)C1=O`, the inhibition was 72% (active).
In the case of `CC(=O)Nc1nc2ccccc2n1Cc1ccc(C)cc1` it was -14.1% (inactive); in that of `CCN1/C(=C/c2ccc3ccc(C)cc3[n+]2CC)Sc2ccccc21`, 73% (active).
On to `CC(=O)Oc1ccccc1C(=O)Nc1ncc([N+](=O)[O-])s1`, for which the inhibition is 72.1% (active).
On to `COc1ccc2nc(NC(=O)c3ccc(Br)s3)sc2c1`, for which the inhibition was 95.9% (active).
The result for `COc1ccc(OC)c(-n2c(-c3ccn[nH]3)n[nH]c2=S)c1` reads 12.3% (inactive); that for `O=c1c2ccccc2c(-c2ccccc2)nn1Cc1ccccc1`, 43.8% (inactive).
With `O=C(NC(Cc1ccccc1)C(=O)N1CCCC1C(=O)O)c1ccccc1` (stereo not drawn) (Bz-Phe-Pro-OH; configuration not given here), the inhibition was -0.39% (inactive).
In the case of `COc1cccc(C(=O)n2ccc(-c3cccs3)n2)c1` it was 17.3% (inactive); in that of `CCOc1[nH]n(-c2ccc(Cl)cc2)c(=O)c1C=Nc1ccc(O)cc1`, 73.4% (active).
In the case of `CSc1n[nH]c(=S)n1N` it was 0.04% (inactive).
Regarding `Cc1nnsc1C(=O)NCc1c(F)cccc1Cl`, the inhibition is 15.1% (inactive).
For the molecule `Cc1[nH]n(C)c(=O)c1C(=O)c1c(-c2c(Cl)cccc2Cl)noc1C`, the inhibition is -56.3% (inactive).
For `COc1ccc(/C(C)=N/N2CCOCC2)c(O)c1`, the inhibition was 4.65% (inactive).
Take `C=CCNc1ncnc2ccc(Br)cc12`: the inhibition is 27.4% (inactive).
In the case of `Cc1ccc(CSc2nnc(-c3cnccn3)n2C)cc1`, the inhibition is -17.8% (inactive).
For the molecule `OCCNc1nc2ccccc2n1-c1ncnc2sc3c(c12)CCC3`, the inhibition was 74.4% (active).
Take `CCC(C)(C)c1ccc(OCC(=O)N(C)C)c(C(C)(C)CC)c1`: the inhibition was 85.7% (active).
Turning to `COC(=O)c1ccccc1N=Nc1c(C)[nH][nH]c1=O`, the inhibition was 14.2% (inactive).
Take `COc1ccc(C(=O)N/N=C(\C)CC(=O)Nc2ccc(Cl)cn2)cc1`: the inhibition was 4.2% (inactive).
Take `CCCCNC(=O)CCn1c(=O)c2ccccc2n(Cc2cc(C)ccc2C)c1=O`: the inhibition was 86.5% (active).
Consider `CCOC(=O)N1CCN(C(=O)c2ccc3c(c2)N(Cc2ccc(C)cc2)CCS3)CC1`, for which the inhibition was 76.8% (active).
The result for `CCc1ccc[n+](-c2nc([O-])sc2C=O)c1` reads 9.23% (inactive); that for `Cc1nc(C)c(C(=O)N(c2ccc(C)c(C)c2)C(C(=O)NCc2ccco2)c2ccccc2)s1` (centres undefined), -35.7% (inactive); that for `CCCc1cc(-c2nc(-c3ccc(C)cc3)cs2)ccn1`, 39.6% (inactive).
The result for `FC(F)(F)c1nnc2ccc(N3CCN(c4ccccc4)CC3)nn12` reads 49.9% (inactive).
The result for `O=C(Nc1ccc(S(=O)(=O)Nc2nccs2)cc1)c1cc(=O)[nH]c2ccccc12` reads 19.9% (inactive).
Take `CCCOc1ccc(C(=O)NCCc2ccccc2)cc1`: the inhibition was 21.8% (inactive).
The result for `Cc1cc(NC(=O)/C=C/C(=O)N(c2ccccc2C)C(C(=O)NC2CCCC2)c2ccc(F)cc2)no1` (centres undefined) reads 87.6% (active).
On to `CCOC(=O)c1sc(NC(=O)COc2ncnc3ccccc23)c(C(=O)OCC)c1C`, for which the inhibition is 43% (inactive).
On to `CN1CCN(c2ccc(CNS(=O)(=O)c3cccc(F)c3)cc2)CC1`, for which the inhibition is 9.01% (inactive).
In the case of `O=C(O)C1CCN(C(=O)c2cc(F)cc3c2OCOC3)CC1` it was 12.2% (inactive); in that of `Cc1ccc(S(=O)(=O)N2CCN(Cc3cccc(C)c3O)CC2)cc1`, 83% (active).
The result for `COc1ccc(C(=O)NCC(=O)N/N=C/c2ccc([N+](=O)[O-])o2)cc1OC` reads -82.2% (inactive); that for `CCn1nc(C)c(/C=N/NC(=O)Cc2ccc(Cl)cc2)c1C`, 14.1% (inactive); that for `CCOC(=O)c1cc2cc(-c3c(C(=O)OCC)oc4cc(O)cc(O)c4c3=O)ccc2o1`, 105% (active).
Take `O=C(Nc1ccccc1)OCc1cc(-c2ccc(Cl)cc2)on1`: the inhibition was -15.4% (inactive).
In the case of `Cc1ccc(/C=C/C(=O)O)cc1S(=O)(=O)N1CCC(Cc2ccccc2)CC1`, the inhibition is -11.4% (inactive).
On to `CCOC(=O)N1CCN(C(=O)C2CCN(c3ncnc4c3sc3cccc(F)c34)CC2)CC1`, for which the inhibition is 85.7% (active).
The result for `Cc1ccc(/C=N/NC(=O)CN2CCN(Cc3ccccc3)CC2)s1` reads 13.5% (inactive); that for `CN1CCc2ccccc2C1Cc1ccccc1NC(=O)c1sc2ccccc2c1Cl` (centres undefined), 24.9% (inactive); that for `COc1ccc(C(CCN(Cc2ccc(OC)c(OC)c2)C(=O)CCl)c2ccccc2)cc1` (centres undefined), 106% (active).
Turning to `CC(NCc1ccccc1OC1CCCC1)c1ccccc1` (centres undefined), the inhibition is 11.4% (inactive).
The result for `Cc1ccc(NC(=O)C/C(N)=N/O)cc1Cl` reads 1.88% (inactive); that for `Cc1ccc(NC(=O)/C(=C\c2ccccc2)NC(=O)c2ccco2)cc1`, 10.2% (inactive); that for `NC(=O)NC(=O)CSc1nc2cc([N+](=O)[O-])ccc2n1-c1cccc(C(F)(F)F)c1`, 76.3% (active).
In the case of `Cc1ccc2nc(-c3cccc(Br)c3)cc(C(=O)Nn3cnnc3)c2c1`, the inhibition was 6.71% (inactive).
In the case of `O=C(Nc1ccc(Cl)cc1)Nc1ccc(C(=O)N2CCOCC2)cc1` it was 33.4% (inactive); in that of `Cc1ccc(S(=O)(=O)/N=C(/Nc2ccccn2)c2ccc(Cl)cc2)cc1`, 14.2% (inactive); in that of `O=C(Nc1ccccc1)O/N=C1\CCCCC1c1ccc([N+](=O)[O-])cc1[N+](=O)[O-]` (centres undefined), 22.1% (inactive).
`Cc1nc(Cl)c2oc3ccccc3c2n1`: the inhibition is -37.5% (inactive).
`O=C(NNS(=O)(=O)c1ccccc1C(F)(F)F)c1cc2ncc(C(F)(F)F)cc2s1`: the inhibition is -0.25% (inactive).
In the case of `COc1ccc(C(C(=O)NC(C)(C)C)N(C(=O)Cn2nnc3ccccc32)c2ccc(C(C)=O)cc2)cc1O` (centres undefined) it was -13.6% (inactive).
With `CCCNC(=O)c1c(N)n(-c2ccc(S(N)(=O)=O)cc2)c2nc3ccccc3nc12`, the inhibition was -1.19% (inactive).
The result for `Cc1ccc(C(=O)NCC(=O)OCC(=O)Nc2cccc(S(=O)(=O)N3CCCC3)c2)cc1C` reads -17.8% (inactive).
